Bioassay records (PubChem)
An excerpt weighted towards active compounds, which were near 1.5% of everything screened.
AID504770: E. coli YBA685 growth inhibition, screen for V. cholerae RctB inhibitors; E. coli YBA685 rctB-dependent plasmid, OD600 growth, 3 h; hits give low values; z-score (concentration not given with the values); 130,000 compounds, 0.27% hits; in the data active = z-score below about -2, passing the limit was not always enough
Mtb MbtI inh: MbtI salicylate synthase inhibition. P9WFX0. purified MbtI enzyme, fluorescence intensity read-out. inhibition, % (no concentration beside the values). 100,000 compounds, 0.89% hits; in the data active = inhibition mostly above about 56%, no sharp cut-off; inactive = mostly below about 77%
PV pol inh: inhibitors of poliovirus RNA polymerase binding and polymerization. P03300. poliovirus polymerase elongation, fluorescence polarization; hits give low values. % elongation, % (compound at 16.7 µg/mL). 150,000 compounds, 0.66% hits; in the data active = % elongation below about 90%
MenB inh: Mtb MenB enzyme inhibition; P9WNP5; MenB enzyme assay, absorbance read-out; inhibition, % (concentration not given with the values); 100,000 compounds, 0.43% hits; AID 540299; in the data active = inhibition above about 21%, passing the limit was not always enough
Target sequence (P9WNP5 whole entry, looked up): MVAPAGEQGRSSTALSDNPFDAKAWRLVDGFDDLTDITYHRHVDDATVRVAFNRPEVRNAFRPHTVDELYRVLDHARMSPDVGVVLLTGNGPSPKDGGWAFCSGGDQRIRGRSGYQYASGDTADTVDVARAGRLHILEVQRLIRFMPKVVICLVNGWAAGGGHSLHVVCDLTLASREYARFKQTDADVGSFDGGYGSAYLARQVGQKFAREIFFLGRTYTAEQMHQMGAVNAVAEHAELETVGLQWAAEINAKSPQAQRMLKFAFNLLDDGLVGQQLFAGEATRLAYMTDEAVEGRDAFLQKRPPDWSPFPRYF
Each line names hits and unclear results; the compound was inactive in the other large screens; ! = not confirmed by another sample.

Cn1c(SCc2cnc(-c3ccccc3)s2)nnc1C1COc2ccccc2O1 (stereo not given)	none
CCN(CC)NC(=S)Nc1ccccc1	none
CCCNc1nc(Cl)nc(Cl)n1	none
O=C1C=C/C(=N/N(Cc2ccccc2)c2ccccc2)O1	Mtb MbtI inh 90
NC(=Nc1cc(Cl)cc(Cl)c1)N1CCN(Cc2ccccc2)CC1	none (no result: Mtb MbtI inh)
CC(C)c1ccc(NC(=O)N2CCN(c3ccc(Cl)c(Cl)c3)CC2)cc1	none (no result: AID504770, Mtb MbtI inh, MenB inh)
Cc1cc(C)n(CCCO)c(=O)c1C#N	AID504770 -2.9
CC1=C(C)C(=O)C(NCC2CCCO2)=CC1=O (stereo not given)	PV pol inh 70
COc1cccc(C(=O)Nc2ccc(-c3nc4ccc(C)cc4s3)cc2)c1OC	none (no result: AID504770, Mtb MbtI inh, MenB inh)
Oc1ccc(O)cc1	Mtb MbtI inh 97
CCOC(=O)c1c(-c2ccc(C)cc2)csc1NC(=O)c1cc(=O)c2cc(C)ccc2o1	PV pol inh 61.0 (no result: AID504770, Mtb MbtI inh, MenB inh)
CCOC(=O)c1[nH]c(CSc2cccc[n+]2[O-])c(C(=O)OCC)c1C	PV pol inh 66
CC(=O)N1CCN(C(=S)c2ccc(-c3ccc(C)cc3)o2)CC1	none
Oc1c(C(c2ccc(C(F)(F)F)cc2)N2CCOCC2)ccc2cccnc12 (stereo not given)	Mtb MbtI inh 64
CCN1CN=C(Nc2nc(C)c3cc(C)ccc3n2)NC1	none
Cn1nc(C2CC2)cc1C(=O)O	MenB inh 30
COc1ccc(C2=NOC(C(=O)N(C)C3CCCCC3)C2)cc1 (stereo not given)	none
c1ccc2c(c1)C(=NN1CCOCC1)c1ccccc1-2	none
CC(=O)N1CCC2(CC1)c1cccn1-c1ccccc1CN2C(=O)Nc1ccc(C)cc1C	none
COc1ccc(S(=O)(=O)N2CCC(NC(=O)NC3CCCC3)CC2)cc1	none
COc1ccc2c(c1)Cc1sc(NC(=O)c3cccc(F)c3)nc1-2	none (no result: AID504770, Mtb MbtI inh, MenB inh)
O=C1N(Cc2ccccc2)C(c2ccccc2)C1(F)F (stereo not given)	none (no result: MenB inh)
O=C1C=CC(=O)N1c1ccccc1Br	AID504770 -3.3, Mtb MbtI inh 99 (no result: MenB inh)
Cc1cc(C)c(Nc2nn3c(=O)c4cc5c(cc4nc3s2)OCO5)c(C)c1	PV pol inh 87.0 (no result: AID504770, Mtb MbtI inh, MenB inh)
Oc1c(C(c2ccc(F)cc2)N2CCCC2)ccc2cccnc12 (stereo not given)	none (no result: Mtb MbtI inh, PV pol inh, MenB inh)
Cc1cc2c(NC(=O)COCC(=O)O)cccc2nn1	PV pol inh 65
CC1=CC(C)=NC2=NN=C(NC(=O)Nc3ccc(Cl)c(Cl)c3)C12 (stereo not given)	none (no result: Mtb MbtI inh)
CSc1cccc(-n2c(C)cc(C(N)=O)c2C)c1	none
COc1ccc(CC(=O)Nc2sc3c(c2C(=O)Nc2ccc(C)cc2)CCCCC3)cc1	PV pol inh 89 (no result: AID504770, Mtb MbtI inh, MenB inh)
O=C(CSc1nnnn1-c1ccc(O)cc1)c1ccc2c(c1)OCCO2	none
COc1ccc(C=C2C(=O)NC(=O)NC2=O)cc1	none
Nc1sc2c(c1C(=O)Nc1cccc(Cl)c1)CCCCC2	none (no result: Mtb MbtI inh)
O=C1C2CN3CCN(C2)CC1(c1ccccc1)C3	none (no result: PV pol inh, MenB inh)
c1ccc2nc(Sc3ncn[nH]3)c(Sc3ncn[nH]3)nc2c1	PV pol inh 85.0 (no result: Mtb MbtI inh)
COc1cc(C2=Nc3c(c(C)nn3-c3ccccc3)P(=O)(N3CCOCC3)O2)cc(OC)c1OC (stereo not given)	none
CCn1cc(C(=O)O)c(=O)c2cc(F)c(N3CCN(C)CC3)cc21	AID504770 -6.95
CCOc1ccc(CCNC(=O)c2cnc3c(-c4ccc(F)cc4)c(C)nn3c2C)cc1	none (no result: AID504770, Mtb MbtI inh, MenB inh)
CCn1cc(C(=O)O)c(=O)c2cc(F)c(N3CCNCC3)cc21	AID504770 -4.65
Cc1cc(C)c(C#N)c(=N)o1	PV pol inh 55
N#Cc1ccc(C(=O)N2CCCSC2=NCCc2ccccc2)cc1	none
NC(=O)c1c(N)sc2c1CCCCC2	PV pol inh 78
CC(C)c1ccc(NC(=S)Sc2ccc(F)cc2F)cc1	Mtb MbtI inh 65
CC(C)NS(=O)(=O)c1ccc(N=Cc2c(O)n(C)c(=O)n(C)c2=O)cc1	AID504770 -3.7
COCC(O)CSc1nc(C)cc(C)n1 (stereo not given)	none
COc1ccc(-c2cc(-c3ccccc3)c(C#N)c(SCC(O)CS(=O)(=O)Cc3ccc(Cl)cc3)n2)cc1 (stereo not given)	none (no result: AID504770, Mtb MbtI inh, MenB inh)
COc1ccc(Cn2c(=O)[nH]c3cc(C(=O)N4CCN(c5cccc(OC)c5)CC4)ccc3c2=O)cc1	PV pol inh 73 (no result: AID504770, Mtb MbtI inh, MenB inh)
O=C1CC(c2ccc(S(=O)(=O)NCCOc3ccccc3)cc2)CN1 (stereo not given)	none
N#CCSc1nc2ccc(Cl)cc2[nH]1	Mtb MbtI inh 53
CCCCn1c(=S)[nH]c2ccccc21	none
O=C(O)c1cc2ccccc2nc1Cl	PV pol inh 76
COc1ccccc1Nc1nn2c(=O)c3ccc(C(=O)NCCCOC(C)C)cc3nc2s1	none (no result: AID504770, Mtb MbtI inh, MenB inh)
CCn1cc(C(=O)O)c(=O)c2cc(Cl)ccc21	none (no result: Mtb MbtI inh, PV pol inh, MenB inh)
Clc1nc(Cl)nc(NNc2nc(Cl)nc(Cl)n2)n1	MenB inh 34
CCn1cc(C(=O)O)c(=O)c2cnc(N3CCNCC3)nc21	AID504770 -3.15
CC(C)(Oc1ccccc1OC(=O)c1ccccc1)C(=O)CBr	Mtb MbtI inh 62 (no result: MenB inh)
Cc1ccc(C(c2nnnn2C(C)(C)C)N2CCC(C)CC2)cc1 (stereo not given)	none
O=c1cc(CNC2CCCCC2)c2ccccc2[nH]1	MenB inh 30
CCOc1ccc2c(c1)[nH]c(=S)n2C	Mtb MbtI inh 78.5
CC1CCN(C(=O)COc2ccc(C(C)C)cc2)CC1	none
O=C(O)CCN1CCCC1	none
O=C(OCC1CCNCC1)c1ccc2c(c1)OCO2	none
CCOc1ccc(CCNC(=O)c2cnc3sc(N4CCCCCC4)nn3c2=O)cc1	none (no result: AID504770, Mtb MbtI inh, MenB inh)
Cc1ccc(S(=O)(=O)N2CCN(Cn3nc(Nc4ccccc4F)sc3=S)CC2)cc1	Mtb MbtI inh 94
CCOC(=O)c1c(-c2ccc(C)cc2)csc1NC(=O)c1cc(-c2ccc(Cl)cc2)on1	none (no result: AID504770, Mtb MbtI inh, MenB inh)
Cn1c(Cc2ccccc2)n[nH]c1=S	none
CCN1CCCC1CNC(=O)Nc1cn(CC(C)C)c(=O)c2ccccc12 (stereo not given)	none
CN(N)P(=S)(c1ccccc1)N(C)N	Mtb MbtI inh 93, PV pol inh 76
CC(C)(C)c1nn2cnnc2n(NC(=O)Nc2cccc(Cl)c2)c1=O	AID504770 -3.55
CCOC(=O)c1c(NC(=O)c2cc(-c3cccc(OC)c3)on2)sc(C)c1C	none
S=c1[nH]nc(-c2ccccc2)n1-c1ccccc1	none
COC(=O)c1c(NC(=O)COc2ccc(Cl)cc2C)sc2c1CCCCC2	PV pol inh 85 (no result: AID504770, Mtb MbtI inh, MenB inh)
C=C(C)c1ccccc(=O)c1O	AID504770 -5 (no result: Mtb MbtI inh, PV pol inh, MenB inh)
OC(CN1CCOCC1)c1ccccc1 (stereo not given)	none
Cc1cc2nc3ccc(=[N+](C)C)cc-3sc2cc1N	PV pol inh 2.0 (no result: Mtb MbtI inh)
NC1=NC(=Nc2ccccc2)c2ccccc21	none (no result: MenB inh)
c1coc(-c2nnc(-c3ccco3)nn2)c1	PV pol inh 43.0
Nn1cnn(CC(=O)Nc2nccs2)c1=S	PV pol inh 74 (no result: Mtb MbtI inh)
O=C(O)c1cccnc1SC1CC(=O)N(c2ccc(Cl)cc2)C1=O (stereo not given)	Mtb MbtI inh 66
O=C(OCC1CCNCC1)c1ccc(F)cc1	MenB inh 27
CC1CCN(C(=O)c2cccc(Nc3nc4ccccc4n4nnnc34)c2)CC1	none
Nc1sc2c(c1C(=O)Nc1ccc(Cl)cc1)CCC2	PV pol inh 89 (no result: Mtb MbtI inh)
